The full list was thinned out, with hits kept by preference.
Dicer processing: blocks human Dicer maturation of pre-miR-21; Q9UPY3; z-score at 25 µM; cat-ELCCA pre-miR-21 Dicer processing, chemiluminescence; active compounds read high; AID 1347074; actives 6% (n = 47,000); in the data active = z-score above about 3, passing the limit was not always enough;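 note: plate controls were vehicle for no effect and no enzyme for full effect; higher signal means more uncleaved substrate so more Dicer inhibition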
Target sequence (Q9UPY3 whole entry, looked up): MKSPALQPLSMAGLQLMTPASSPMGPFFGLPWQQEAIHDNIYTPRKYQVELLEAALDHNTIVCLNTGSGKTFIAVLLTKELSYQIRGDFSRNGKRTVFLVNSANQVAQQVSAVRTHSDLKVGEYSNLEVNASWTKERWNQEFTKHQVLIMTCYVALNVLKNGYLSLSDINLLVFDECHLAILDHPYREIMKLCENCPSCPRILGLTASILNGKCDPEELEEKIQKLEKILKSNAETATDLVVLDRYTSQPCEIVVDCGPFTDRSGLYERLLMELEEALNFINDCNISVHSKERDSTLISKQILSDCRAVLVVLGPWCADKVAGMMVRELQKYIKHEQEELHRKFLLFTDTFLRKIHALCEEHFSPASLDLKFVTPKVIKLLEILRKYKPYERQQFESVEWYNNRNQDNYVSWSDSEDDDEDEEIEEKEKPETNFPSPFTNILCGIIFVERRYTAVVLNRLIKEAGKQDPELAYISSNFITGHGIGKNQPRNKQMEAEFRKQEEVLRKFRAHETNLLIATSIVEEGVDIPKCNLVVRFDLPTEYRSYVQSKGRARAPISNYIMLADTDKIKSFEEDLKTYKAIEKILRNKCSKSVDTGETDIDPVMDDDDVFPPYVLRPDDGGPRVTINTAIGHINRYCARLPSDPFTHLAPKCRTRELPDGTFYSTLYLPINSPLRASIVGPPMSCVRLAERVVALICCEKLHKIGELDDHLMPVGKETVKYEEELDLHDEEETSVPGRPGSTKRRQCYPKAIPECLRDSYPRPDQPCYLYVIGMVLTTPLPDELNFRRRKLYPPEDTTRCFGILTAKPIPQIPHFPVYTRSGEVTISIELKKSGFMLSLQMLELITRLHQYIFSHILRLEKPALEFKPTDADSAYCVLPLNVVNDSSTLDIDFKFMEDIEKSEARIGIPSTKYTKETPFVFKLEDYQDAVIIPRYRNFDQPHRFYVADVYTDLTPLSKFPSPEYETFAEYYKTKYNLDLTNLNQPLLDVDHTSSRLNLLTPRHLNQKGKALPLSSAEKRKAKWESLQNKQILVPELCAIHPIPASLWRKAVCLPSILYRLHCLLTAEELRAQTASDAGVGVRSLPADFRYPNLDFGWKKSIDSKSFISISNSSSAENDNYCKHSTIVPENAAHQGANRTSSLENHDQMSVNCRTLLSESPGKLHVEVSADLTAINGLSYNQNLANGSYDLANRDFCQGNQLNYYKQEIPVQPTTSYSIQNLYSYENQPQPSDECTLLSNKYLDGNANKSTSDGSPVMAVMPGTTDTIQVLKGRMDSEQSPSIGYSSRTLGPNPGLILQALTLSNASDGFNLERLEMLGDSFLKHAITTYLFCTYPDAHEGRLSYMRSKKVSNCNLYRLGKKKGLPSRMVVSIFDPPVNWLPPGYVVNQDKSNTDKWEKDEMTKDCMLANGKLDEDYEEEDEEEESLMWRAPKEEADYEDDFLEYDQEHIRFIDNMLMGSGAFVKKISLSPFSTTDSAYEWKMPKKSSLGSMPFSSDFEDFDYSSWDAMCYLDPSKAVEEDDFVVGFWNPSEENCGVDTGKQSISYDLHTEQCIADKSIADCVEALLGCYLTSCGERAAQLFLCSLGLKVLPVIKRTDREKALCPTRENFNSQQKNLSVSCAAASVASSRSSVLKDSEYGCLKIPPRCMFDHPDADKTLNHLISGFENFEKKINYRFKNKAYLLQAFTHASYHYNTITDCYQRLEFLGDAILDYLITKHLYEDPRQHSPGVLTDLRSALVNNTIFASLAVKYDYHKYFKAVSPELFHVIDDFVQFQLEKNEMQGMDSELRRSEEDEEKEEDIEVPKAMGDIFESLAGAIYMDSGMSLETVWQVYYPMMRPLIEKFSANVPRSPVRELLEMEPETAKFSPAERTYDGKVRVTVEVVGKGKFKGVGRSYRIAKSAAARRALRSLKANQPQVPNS
* hit, by the source's call.

SMILES	Dicer processing
CSc1nc2cc(C)nn2c(-c2ccccc2Cl)c1C#N	5.21*
CCOc1ccccc1C1CC(=O)NC(SCc2cccc3ccccc23)=C1C#N (stereo unspecified)	-0.33
CC(=O)ON1C(=O)c2cccc3cccc(c23)C1=O	1.23
O=C(Nc1ccc(Oc2ccc(NC(=O)c3ccccc3Cl)cc2)cc1)c1ccccc1Cl	-0.87
CCc1nn2c(N)c(C#N)cnc2c1-c1ccc(OC)cc1	0.77
Cc1ccc(NS(=O)(=O)c2cc(Cl)c(Cl)cc2Cl)c(N)c1	8.26*
CCOC(=O)C1=C(C)NC2=C(C(=O)CC(C)(C)C2)C1c1cc2c(cc1Cl)OCO2 (stereo unspecified)	-0.39
CCCOC(=O)COc1ccc2c(=O)c(Oc3cc(C)cc(C)c3)coc2c1	1.92
COc1cc(OCc2ccccc2)ccc1CN1CCN(C)CC1	-0.73
COc1ccc(C2C(C(=O)OC3CCCCC3)=C(C)NC3=C2C(=O)CC(C)(C)C3)cc1OC (stereo unspecified)	-0.17
Cc1csc2sc(-c3ccn[nH]3)c(C)c12	3.48*
CSc1nc(Sc2ccc(C)cc2)c(C#N)c(Sc2ccc(C)cc2)n1	-0.63
CC(C)Oc1ccccc1C1Nc2ccccc2NC2=C1C(=O)CC(c1ccccc1)C2 (stereo unspecified)	5.71*
CC1(C)CC(=O)C2=C(C1)Nc1ncnn1C2c1cccc(O)c1 (stereo unspecified)	-0.16
N#C/C(=C\Nc1ccc(Cl)cn1)S(=O)(=O)c1ccccc1	3.23*
C=CCSc1n[nH]c(=O)n1-c1cccc(Cl)c1	-1.17
O=S(=O)(Nc1ccccc1N1CCOCC1)c1ccc2c(c1)OCC2	7.59
CCOC(=O)CSc1sc(C(=O)OCC)c(C)c1C#N	6.03
Cc1ccc(-c2n[nH]c(=O)c3ccccc23)cc1S(=O)(=O)NC(C)C	3.58*
O=C(/C=C/Sc1c(Cl)cccc1Cl)c1cccc(Br)c1	0.31
CC1(C)Cc2c(c(-c3ccco3)nc3sc4c(NC5CCCCC5)ncnc4c23)CO1	2.01
CCCCn1c(CCC(=O)O)ccc1-c1ccc(C)cc1	-1.65
COc1ccc2c(c1)c(=O)oc1c(C)c3occ(-c4ccc(F)cc4)c3cc12	-0.64
COc1ccc(Oc2coc3cc(OC(=O)c4cccs4)ccc3c2=O)cc1	1.27
CC(=O)Oc1ccccc1C(=O)OCC(=O)c1ccc(OCc2ccccc2)cc1	1.27
SMILES	Dicer processing
C=CCOC(=O)C1=C(C)NC2=C(C(=O)CCC2)C1c1ccc(C)cc1 (stereo unspecified)	-0.45
CCOc1ccc2nc(NC3=NCN(CCCN4CCOCC4)CN3)nc(C)c2c1	3.75*
Cn1[nH]c(Nc2ccccc2Cl)c(N=Nc2ccc(C(F)(F)F)cc2)c1=O	-2.05
Cc1cn(C2OC(CO)C(O)C2O)c(=O)[nH]c1=O (stereo unspecified)	0.69
COc1cccc(C2Nc3ccc(C)cc3-c3cc(C)nn32)c1OC (stereo unspecified)	1.95
O=C1C(Oc2ccccc2)C(c2ccc(F)cc2)N1Cc1ccc2c(c1)OCO2 (stereo unspecified)	2.96
O=C(O)CNc1n[nH]c(=O)[nH]c1=O	-0.93
CC1CCN(c2nc3ccccc3nc2SCC(=O)N2CCOCC2)CC1	3.86*
CCN1C(=O)C2(/C(=C(/O)c3ccc(OC)cc3)C(=O)C(=O)N2CCCN(C)C)c2ccccc21 (stereo unspecified)	3.26*
CCOc1cc(-c2cc(=O)c3ccccc3o2)ccc1O	-0.81
CN(C)CCCN1C(=O)C(O)=C(C(=O)c2ccco2)C1c1ccc(Cl)cc1 (stereo unspecified)	-0.88
Nc1ccc2nc(-c3ccc(O)cc3)sc2c1	3.54*
CCc1ccc(CN2CCN(C3CCCCC3)CC2)cc1	2.54
COc1ccc(N2C(=O)C3C(c4ccccc4Cl)OC4(C(=O)c5ccccc5C4=O)C3C2=O)cc1 (stereo unspecified)	-0.76
COc1cc(C2N=C(N)Nc3nc4ccccc4n32)ccc1O (stereo unspecified)	5.87*
O=C1C2C(c3ccccc3)OC3(C(=O)c4ccccc4C3=O)C2C(=O)N1c1cccc(F)c1 (stereo unspecified)	1.08
S=c1sc2ccccc2n1CSc1nc2ccccc2[nH]1	0.32
COc1ccc(NS(=O)(=O)c2ccc(F)cc2)cc1OC1CCCC1	-0.39
CCSCCOC(=O)C1=C(C)NC2=C(C(=O)CC(c3cccs3)C2)C1c1ccc(O)c(OC)c1 (stereo unspecified)	5.37*
C/C(COc1ccc(-c2csnn2)cc1)=N\Nc1cc(Cl)cc(Cl)c1	-0.23
O=C(O)c1ccc(NC2SC(=O)N(c3ccccc3)C2=O)cc1 (stereo unspecified)	-0.52
Cc1cc(C(=O)C(F)(F)F)c(C)n1-c1ccc(C(F)(F)F)cc1	-0.9
Clc1ccc(CSc2ncc(-c3ccc(Cl)cc3)[nH]2)cc1	0.75
Cc1csc(=Nc2ccccc2)n1-c1ccccc1	1.07
O=C(Nc1cccc(Cl)c1)c1nn2c(C(F)(F)F)cc(-c3ccco3)nc2c1Cl	3.98*
SMILES	Dicer processing
CC(C)(C)c1ccc(-c2nc(NCCCN3CCOCC3)c3ccccc3n2)cc1	0.3
CN1C(=O)C2(/C(=C(/O)c3ccc(F)cc3)C(=O)C(=O)N2CCN2CCOCC2)c2ccccc21 (stereo unspecified)	-0.71
CCN(CC)Cc1cc(O)c(CN(CC)CC)cc1O	-2.04
COc1cccc2c(C)nc(NC3=NCN(CCc4ccccc4)CN3)nc12	-0.44
Cc1ccc(C2Nc3ccccc3NC3=C2C(=O)CC(c2ccc4c(c2)OCO4)C3)s1 (stereo unspecified)	5.42*
O=C(NNc1c(Cl)cccc1Cl)c1sccc1Cl	2.98
CN1C(=O)CC(NCc2ccc(S(N)(=O)=O)cc2)C1=O (stereo unspecified)	3.25*
c1ccc(N2CCN(CCNc3ncnc4nc[nH]c34)CC2)cc1	-1.65
CC1=C(C(=O)OC(C)C)C(c2cccc(Cl)c2)n2c(nc3ccccc32)N1 (stereo unspecified)	0.08
CCOC(=O)c1nnn(-c2ccc(F)c(Cl)c2)c1NC(=O)c1cccs1	-0.17
c1ccc(NCc2ccc3c(c2)OCO3)cc1	1.4
Cc1ccc(CS/C(N)=N/N)cc1	-2.69
Cc1nc([N+](=O)[O-])cn1CCc1noc(-c2ccc(OC(F)(F)F)cc2)n1	-1.99
Cc1ccc(Nc2nc(-c3c(C)nc4ccccn34)cs2)cc1	2.98
Cc1c(Br)sc2ccc(Cl)cc12	-0.22
Cc1ccc(C(C)C)c(OCCCN2C(=O)C(=O)c3cccc(C)c32)c1	0.44
CCc1ccc(OCc2nc(-c3ccc(OC)c(OC)c3)no2)cc1	-2.56
O=c1oc2c(-c3ccccc3F)cc(O)cc2s1	9.17
CC(=O)c1ccc(NC(=O)CSCC(=O)O)cc1	4.35*
CCc1[nH]nc2c1C(c1ccc(F)cc1)C(C#N)=C(N)O2 (stereo unspecified)	-1.66
CSc1nnc2c(n1)OC(C)Nc1ccccc1-2 (stereo unspecified)	5.76
Cc1cc(C)c(NS(=O)(=O)c2cc([N+](=O)[O-])ccc2C)c(C)c1	0.22
O=C(Nc1ccc(OC(F)(F)F)cc1)NC1CCN(Cc2c(F)cccc2Cl)CC1	0.62
Cc1nc(-c2ccc(S(=O)(=O)NCc3ccco3)s2)cs1	-0.34
O=S(=O)(c1ccc2c(c1)OCCO2)N1CCN(Cc2ccc3c(c2)OCO3)CC1	-0.58

From PubChem
